Results reported in PubChem BioAssay (NCATS).
Results filed as inconclusive are left out. The source made the active and inactive calls. Unless noted, calls follow the shape of the dose curve; as a rule, active = well fitted curve in the direction sought with a large enough effect; inconclusive = small, poorly fitted or top-dose-only effect, or another doubt; inactive = no such curve, though single readings can be large; an effect the other way counts as inactive or inconclusive.

Columns and labels:
[1] = NCATS anti-infectives library activity on HEK293 viability as a counter-qHTS vs the C. elegans viability qHTS (AID 1745854);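 also: HEK293 cells exposed to compounds for 24 hr before the viability read; % is scaled to controls: 0 for no effect and ±100 for the full control effect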
How it was run: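 HEK293 cells (1,500/well) exposed 24 hr at 37C to 1:5 titrations, up to 41.7 uM final; counter-screen to a C. elegans viability qHTS. Viability by CellTiter-Glo luminescence after 10 min at room temperature; digitonin as control.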

[2] = system: Zika virus NS2B-NS3 protease (linked); experiment: 384 well plate NINDS AMC confirmatory qHTS for Zika virus inhibitors (AID 1347163); also: potency is read from the fitted curve at half-maximal effect; nearly all actives have a fitted effect of over 50% in size
How it was run: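 Linked NS2B-NS3 protease (final 5 nM, 30 nM or 60 nM) was preincubated with compounds (final up to 1 mM) for ~15 minutes. Ac-VKTGKR-AMC substrate (final 30 microM) then reacted for 25 minutes at room temperature in the dark. Fluorescence (ex 355/em 460 nm) was normalized to no-enzyme and no-inhibitor controls.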

[3] = NCATS anti-infectives library activity on the primary C. elegans qHTS viability assay (AID 1745855; calls by dose curve; also: potency is read from the fitted curve at half-maximal effect)
How it was run: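 Viability read-out is GFP fluorescence of PE254-GFP-FLuc C. elegans, measured by laser cytometry (488 nm) at day 0, 3 and 7. Ten L1 worms per well were incubated 7 days at 21 °C with compounds and bacterial capsules in S medium.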

[4] = target: Cytochrome P450 2D6 (Homo sapiens) (UniProt P10635); experiment: Cytochrome P450 family 2 subfamily D member 6 (CYP2D6) small molecule antagonists: luciferase biochemical (cell-free) qHTS assay (AID 1645840; active = well fitted curve in the direction sought with a large enough effect in the repeat runs; an effect the other way counts as inactive or inconclusive; also: % is scaled to controls: 0 for no effect and ±100 for the full control effect; nearly all actives have a fitted effect of over 55% in size)
How it was run: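 P450-Glo luminescent screen: recombinant CYP2D6 enzyme–proluciferin substrate mix preincubated with compound 10 min at room temperature, then NADPH regeneration added for 1 h at room temperature. Detection reagent added for 20 min; luciferin light read as relative luminescence units.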

[5] = target: Catechol O-methyltransferase (Homo sapiens) (UniProt P21964); experiment: Confirmatory Screen for Target Class Profiling of Small Molecule Inhibitors of Methyltransferases (AID 1745852; calls by dose curve; also: potency is read from the fitted curve at half-maximal effect; as to activity change, negative = inhibition: % is scaled to controls: 0 for no effect and ±100 for the full control effect); conditions: MTase-Glo luminescence, SAH detection, recombinant enzyme; measured here: COMT max response; stronger effect = lower value
[6] = target: Guanidinoacetate N-methyltransferase (Homo sapiens) (UniProt Q14353); experiment: as above; conditions: MTase-Glo luminescence, SAH detection, recombinant enzyme; activity change, negative = inhibition: at 57.3 µM (top of the series)
[7] = target: Nicotinamide N-methyltransferase (Homo sapiens) (UniProt P40261); experiment: as above; conditions: MTase-Glo luminescence, SAH detection, recombinant enzyme; measured here: NNMT max response; stronger effect = lower value
[8] = target: Phenylethanolamine N-methyltransferase (Homo sapiens) (UniProt P11086); experiment: as above; conditions: MTase-Glo luminescence, SAH detection, recombinant enzyme; measured here: PNMT max response; stronger effect = lower value
[9] = target: Lysosomal acid glucosylceramidase (Homo sapiens) (UniProt P04062); experiment: Glucocerebrosidase-p2 (AID 348; in the data active = potency below about 10 µM; also: potency is read from the fitted curve at half-maximal effect); conditions: purified GBA, blue fluorogenic substrate, 40 min
How it was run: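 Compounds titrated from 0.6 nM upwards against 0.2 nM enzyme in pH 5.9 citric acid/KH2PO4, taurocholate, tween-20; blue fluorogenic substrate 80 uM, 40 min room temperature, stopped and read Ex 365/Em 440 for AC50.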

[10] = AP1 Signaling Pathway (AID 357; active = well fitted curve in either direction with a large enough effect, not every such curve was filed as active; also: % is scaled to controls: 0 for no effect and ±100 for the full control effect); conditions: ME-180 AP-1-bla reporter, EGF-induced, beta-lactamase ratio, 5 h; at 7.69 µM (top of the series) unless noted
How it was run: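 Titration-series screen for positive or negative modulators of EC50 EGF-induced signaling in ME-180 cells carrying an AP-1-driven beta-lactamase reporter. After 5 hours at 37 degrees Celsius, CCF4 460nm/530nm emission ratio gave %Activity; AC50 values derived.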

[11] = target: Cytochrome P450 1A2 (Homo sapiens) (UniProt P05177); experiment: p450-cyp1a2 (AID 410; calls by dose curve;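 also: -100% = full effect of reference inhibitor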)
How it was run: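 20nM CYP1A2 with 100uM Luciferin-ME (at Km) in 100mM KPO4; compound preincubated 10 min, NADPH regeneration added, 60 min at room temperature. Luciferin quantified by luminescence after detection reagent; normalized to 57 uM furafylline.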

[12] = Stat Signaling Pathway (AID 446; active = well fitted curve in either direction with a large enough effect, not every such curve was filed as active;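 also: ME-180 cervical cancer cells given 40 pM IL-6 alongside compound; SIE-controlled beta-lactamase reporter measured as 460/530 nm FRET emission ratio; % is scaled to controls: 0 for no effect and ±100 for the full control effect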); conditions: ME-180 SIE beta-lactamase reporter, IL-6 stimulated, 5 h; at 7.69 µM (top of the series) unless noted
How it was run: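 Screening format detects activators and inhibitors alike: ME-180 SIE-bla cells stimulated at 40 pM IL-6 for 5 hrs with compound, then dual-emission beta-lactamase read at 405 nm excitation.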

[13] = target: Glucocorticoid receptor (Homo sapiens) (UniProt P04150); experiment: GR-GFP Redistribution (AID 450;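 active = compounds whose dose series gives a full or clear partial fitted curve of increased nuclear translocation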; also: potency is read from the fitted curve at half-maximal effect); conditions: U2OS GR-GFP nuclear translocation, laser cytometry, 2 h
[14] = Confirmation and Secondary Assay for Modulators of Hemoglobin Beta Chain Splicing at IVS2 705 locus (AID 930);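 also: HeLa cells stably expressing the EGFP-705 splicing reporter; GFP fluorescence per well restored by corrected splicing of the IVS2-705 intron in EGFP; % of control where 0% means no effect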
How it was run: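 Splice-correction reporter: EGFP cDNA split by beta-globin intron 2 bearing the 705 mutation, stably in HeLa. Compound incubation 2 days, 37C; fluorescent objects 5-250 µm summed per well.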

[15] = Cell Viability qHTS for small molecule stabilizers of the endoplasmic reticulum resident proteome (AID 1508629); conditions: cell viability counter-screen, 100 nM thapsigargin for final 4 h;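 also: potency is read from the fitted curve at half-maximal effect; compound exposure about 46 h in total before the viability read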
[16] = target: Rap guanine nucleotide exchange factor 3 (Homo sapiens) (UniProt O95398); experiment: Confirmatory qHTS for agonist of cAMP-regulated guanine nucleotide exchange factor 3 (EPAC1) (AID 1645881);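 also: EPAC1 catalysed release of BODIPY-GDP from Rap1B seen as fluorescence loss; 100% = effect of cAMP agonist control; nearly all actives have a fitted effect of over 75% in size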
[17] = target: Rap guanine nucleotide exchange factor 4 (Homo sapiens) (UniProt Q8WZA2); experiment: Confirmatory qHTS for agonist of cAMP-regulated guanine nucleotide exchange factor 4 (EPAC2) (AID 1645884);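 also: nucleotide exchange releases bodipy-GDP from Rap1 and this lowers its fluorescence; % is scaled to controls: 0 for no effect and ±100 for the full control effect; nearly all actives have a fitted effect of over 65% in size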
[18] = target: Rap guanine nucleotide exchange factor 4 (Homo sapiens) (UniProt Q8WZA2); experiment: Confirmatory qHTS for antagonist of cAMP-regulated guanine nucleotide exchange factor 4 (EPAC2) (AID 1645885); also: % is scaled to controls: 0 for no effect and ±100 for the full control effect; nearly all actives have a fitted effect of over 25% in size
[19] = target: Cytochrome P450 3A4 (Homo sapiens) (UniProt P08684); experiment: qHTS Assay for Activators of Cytochrome P450 3A4 (AID 885); also: nearly all actives have a fitted effect of over 65% in size
How it was run: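 Steps: enzyme/substrate mix dispensed; compound added, 10 min RT; NADPH regeneration solution added, 60 min RT; luciferin detection buffer stops reaction; 20 min later luminescence measured.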

[20] = target: DNA dC->dU-editing enzyme APOBEC-3G (Homo sapiens) (UniProt Q9HC16); experiment: qHTS for inhibitors of Vif-A3G interactions: Validation (AID 588379); also: 0% is about no effect
How it was run: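 HeLa cells stably expressing Vif and A3G-eYFP, 700 cells/well, incubated overnight at 37 deg C, then exposed to compound overnight at 37 deg C. Inhibition of Vif-mediated degradation read as increased yellow fluorescence (Ex 488/Em 500-530) by laser-scanning cytometry.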

Chain of Phenylethanolamine N-methyltransferase (Homo sapiens) (P11086 whole entry, looked up): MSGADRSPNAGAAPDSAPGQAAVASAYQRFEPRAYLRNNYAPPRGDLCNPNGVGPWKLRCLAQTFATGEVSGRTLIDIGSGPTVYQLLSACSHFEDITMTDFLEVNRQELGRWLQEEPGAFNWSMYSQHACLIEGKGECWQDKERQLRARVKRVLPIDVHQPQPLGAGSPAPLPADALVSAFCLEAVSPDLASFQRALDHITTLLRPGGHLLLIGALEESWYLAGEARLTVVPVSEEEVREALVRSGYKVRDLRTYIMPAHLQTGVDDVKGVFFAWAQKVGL
Chain of Catechol O-methyltransferase (Homo sapiens) (P21964 whole entry, looked up): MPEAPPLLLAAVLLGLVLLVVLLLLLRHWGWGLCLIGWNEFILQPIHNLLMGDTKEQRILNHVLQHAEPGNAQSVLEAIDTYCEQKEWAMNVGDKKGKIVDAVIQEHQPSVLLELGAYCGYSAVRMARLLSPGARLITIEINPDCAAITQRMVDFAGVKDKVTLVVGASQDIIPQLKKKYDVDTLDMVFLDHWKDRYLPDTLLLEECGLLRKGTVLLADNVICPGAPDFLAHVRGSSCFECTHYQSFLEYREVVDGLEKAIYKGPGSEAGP
Chain of Cytochrome P450 3A4 (Homo sapiens) (P08684 whole entry, looked up): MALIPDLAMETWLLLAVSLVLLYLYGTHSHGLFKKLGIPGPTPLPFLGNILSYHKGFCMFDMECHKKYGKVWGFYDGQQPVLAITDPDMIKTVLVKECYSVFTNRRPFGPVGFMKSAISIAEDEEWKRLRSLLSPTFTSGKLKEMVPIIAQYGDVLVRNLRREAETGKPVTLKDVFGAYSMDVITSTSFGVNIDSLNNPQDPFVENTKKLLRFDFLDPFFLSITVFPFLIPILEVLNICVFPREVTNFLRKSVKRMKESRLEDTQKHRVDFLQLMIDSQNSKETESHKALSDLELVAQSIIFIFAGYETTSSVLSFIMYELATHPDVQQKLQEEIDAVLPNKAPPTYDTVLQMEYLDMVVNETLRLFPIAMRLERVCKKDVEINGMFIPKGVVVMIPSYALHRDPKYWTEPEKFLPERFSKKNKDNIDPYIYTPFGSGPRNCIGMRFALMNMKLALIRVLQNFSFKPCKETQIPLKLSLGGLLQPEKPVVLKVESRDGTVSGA
Chain of Nicotinamide N-methyltransferase (Homo sapiens) (P40261 whole entry, looked up): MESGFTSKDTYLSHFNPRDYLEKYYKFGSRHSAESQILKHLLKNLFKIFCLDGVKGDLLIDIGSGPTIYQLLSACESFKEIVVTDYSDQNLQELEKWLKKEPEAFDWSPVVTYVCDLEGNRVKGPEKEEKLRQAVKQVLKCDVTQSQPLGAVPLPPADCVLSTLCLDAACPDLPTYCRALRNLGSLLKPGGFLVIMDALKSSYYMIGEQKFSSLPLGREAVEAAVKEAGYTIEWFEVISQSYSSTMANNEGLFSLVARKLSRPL
Chain of Rap guanine nucleotide exchange factor 4 (Homo sapiens) (Q8WZA2 whole entry, looked up): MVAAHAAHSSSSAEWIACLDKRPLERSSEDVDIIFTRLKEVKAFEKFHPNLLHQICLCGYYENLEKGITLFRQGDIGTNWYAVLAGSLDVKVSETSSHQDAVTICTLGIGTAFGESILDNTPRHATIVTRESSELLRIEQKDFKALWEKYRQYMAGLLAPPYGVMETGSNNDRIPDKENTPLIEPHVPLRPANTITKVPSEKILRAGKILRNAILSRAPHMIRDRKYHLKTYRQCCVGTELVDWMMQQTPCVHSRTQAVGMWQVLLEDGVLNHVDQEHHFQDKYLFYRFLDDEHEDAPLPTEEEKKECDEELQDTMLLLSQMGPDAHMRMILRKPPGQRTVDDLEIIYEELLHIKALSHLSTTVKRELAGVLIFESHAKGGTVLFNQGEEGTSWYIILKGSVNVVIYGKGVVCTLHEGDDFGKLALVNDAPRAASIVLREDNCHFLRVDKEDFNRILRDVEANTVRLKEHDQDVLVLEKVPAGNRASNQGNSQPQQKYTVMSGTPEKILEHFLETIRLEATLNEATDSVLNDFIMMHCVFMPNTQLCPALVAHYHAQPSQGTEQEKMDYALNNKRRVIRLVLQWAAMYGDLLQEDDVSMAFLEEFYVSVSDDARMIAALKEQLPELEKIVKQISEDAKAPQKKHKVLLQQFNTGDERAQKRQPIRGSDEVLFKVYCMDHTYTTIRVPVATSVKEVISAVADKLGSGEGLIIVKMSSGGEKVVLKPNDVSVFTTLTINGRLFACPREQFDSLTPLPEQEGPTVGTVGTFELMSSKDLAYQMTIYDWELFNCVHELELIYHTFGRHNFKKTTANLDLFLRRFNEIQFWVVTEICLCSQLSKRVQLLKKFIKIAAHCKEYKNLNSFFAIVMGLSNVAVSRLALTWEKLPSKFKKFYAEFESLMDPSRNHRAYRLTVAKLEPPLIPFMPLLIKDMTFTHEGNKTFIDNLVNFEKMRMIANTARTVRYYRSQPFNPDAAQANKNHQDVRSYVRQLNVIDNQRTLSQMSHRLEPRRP
Chain of DNA dC->dU-editing enzyme APOBEC-3G (Homo sapiens) (Q9HC16 whole entry, looked up): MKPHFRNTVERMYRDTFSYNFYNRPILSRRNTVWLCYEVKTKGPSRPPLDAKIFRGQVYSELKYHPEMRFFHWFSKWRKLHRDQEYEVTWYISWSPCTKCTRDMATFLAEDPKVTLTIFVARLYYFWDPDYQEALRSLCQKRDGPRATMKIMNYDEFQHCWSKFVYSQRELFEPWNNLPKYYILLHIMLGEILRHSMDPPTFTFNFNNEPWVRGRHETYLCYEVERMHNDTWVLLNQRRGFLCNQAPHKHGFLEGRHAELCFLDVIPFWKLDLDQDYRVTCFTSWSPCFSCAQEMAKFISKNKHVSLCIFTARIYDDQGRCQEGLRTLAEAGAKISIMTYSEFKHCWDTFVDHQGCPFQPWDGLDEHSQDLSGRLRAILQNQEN
Chain of Lysosomal acid glucosylceramidase (Homo sapiens) (P04062 whole entry, looked up): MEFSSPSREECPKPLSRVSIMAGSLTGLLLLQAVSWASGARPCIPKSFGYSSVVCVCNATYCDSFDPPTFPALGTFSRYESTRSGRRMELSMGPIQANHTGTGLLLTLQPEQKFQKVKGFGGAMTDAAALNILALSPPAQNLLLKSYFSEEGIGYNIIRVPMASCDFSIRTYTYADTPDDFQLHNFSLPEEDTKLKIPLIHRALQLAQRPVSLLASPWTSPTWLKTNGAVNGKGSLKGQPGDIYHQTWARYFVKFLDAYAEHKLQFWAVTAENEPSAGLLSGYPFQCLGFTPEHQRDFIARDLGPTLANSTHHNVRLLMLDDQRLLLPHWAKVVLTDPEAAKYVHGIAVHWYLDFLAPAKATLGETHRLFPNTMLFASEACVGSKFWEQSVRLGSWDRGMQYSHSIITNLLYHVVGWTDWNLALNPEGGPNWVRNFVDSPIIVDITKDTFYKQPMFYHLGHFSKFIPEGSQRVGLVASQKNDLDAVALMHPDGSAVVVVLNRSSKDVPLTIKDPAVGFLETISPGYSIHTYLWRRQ
Chain of Glucocorticoid receptor (Homo sapiens) (P04150 whole entry, looked up): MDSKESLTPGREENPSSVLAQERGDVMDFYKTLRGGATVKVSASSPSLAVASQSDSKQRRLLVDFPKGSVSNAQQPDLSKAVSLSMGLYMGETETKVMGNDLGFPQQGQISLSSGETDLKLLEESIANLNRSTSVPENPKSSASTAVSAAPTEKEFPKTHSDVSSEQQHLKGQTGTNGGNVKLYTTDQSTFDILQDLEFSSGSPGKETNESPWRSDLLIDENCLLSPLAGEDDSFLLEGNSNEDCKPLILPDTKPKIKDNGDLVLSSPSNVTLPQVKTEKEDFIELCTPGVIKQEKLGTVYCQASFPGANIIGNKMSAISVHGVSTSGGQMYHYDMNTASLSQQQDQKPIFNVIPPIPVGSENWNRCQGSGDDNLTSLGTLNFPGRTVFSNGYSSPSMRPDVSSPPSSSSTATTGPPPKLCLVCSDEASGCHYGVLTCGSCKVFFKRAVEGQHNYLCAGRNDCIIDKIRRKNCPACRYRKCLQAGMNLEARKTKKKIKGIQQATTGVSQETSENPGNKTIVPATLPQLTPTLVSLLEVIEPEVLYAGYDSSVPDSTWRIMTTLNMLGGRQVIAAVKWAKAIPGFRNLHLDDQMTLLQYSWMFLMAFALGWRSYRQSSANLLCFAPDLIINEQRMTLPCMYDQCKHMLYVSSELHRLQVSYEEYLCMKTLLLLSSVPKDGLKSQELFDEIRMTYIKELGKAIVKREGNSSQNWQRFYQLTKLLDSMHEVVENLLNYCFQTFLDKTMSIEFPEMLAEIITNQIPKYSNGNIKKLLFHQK
Chain of Rap guanine nucleotide exchange factor 3 (Homo sapiens) (O95398 whole entry, looked up): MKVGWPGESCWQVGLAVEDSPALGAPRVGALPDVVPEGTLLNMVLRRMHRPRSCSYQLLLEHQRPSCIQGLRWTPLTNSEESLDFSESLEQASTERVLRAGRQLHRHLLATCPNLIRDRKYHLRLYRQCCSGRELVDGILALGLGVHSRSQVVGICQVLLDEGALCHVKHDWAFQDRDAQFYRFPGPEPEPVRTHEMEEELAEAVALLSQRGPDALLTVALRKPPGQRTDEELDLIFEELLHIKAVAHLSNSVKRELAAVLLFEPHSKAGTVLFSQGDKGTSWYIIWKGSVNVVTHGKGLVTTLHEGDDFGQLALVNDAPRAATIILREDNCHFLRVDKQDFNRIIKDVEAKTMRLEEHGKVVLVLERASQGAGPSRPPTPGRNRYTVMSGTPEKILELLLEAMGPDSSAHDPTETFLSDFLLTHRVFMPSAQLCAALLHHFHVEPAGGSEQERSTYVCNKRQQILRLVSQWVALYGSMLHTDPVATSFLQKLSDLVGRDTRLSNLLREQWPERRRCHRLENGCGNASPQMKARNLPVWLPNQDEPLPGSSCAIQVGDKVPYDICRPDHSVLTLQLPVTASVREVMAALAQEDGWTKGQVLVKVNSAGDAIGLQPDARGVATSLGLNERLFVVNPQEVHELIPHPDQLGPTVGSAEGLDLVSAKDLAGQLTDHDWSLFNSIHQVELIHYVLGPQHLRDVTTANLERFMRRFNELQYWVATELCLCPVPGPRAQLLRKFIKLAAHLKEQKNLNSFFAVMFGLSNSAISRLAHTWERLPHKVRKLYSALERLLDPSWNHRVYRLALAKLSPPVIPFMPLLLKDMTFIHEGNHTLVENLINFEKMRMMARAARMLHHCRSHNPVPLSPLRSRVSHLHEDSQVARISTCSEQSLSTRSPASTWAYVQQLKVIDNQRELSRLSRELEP

SMILES: O=c1cc(-c2ccc(O)c(O)c2)oc2cc(O[C@@H]3O[C@H](CO)[C@@H](O)[C@H](O)[C@H]3O)cc(O)c12
- Potency [1]: inactive

SMILES: CC1c2cccc(O)c2C(O)=C2C(=O)C3(O)C(O)=C(C(N)=O)C(=O)C(N(C)C)C3C(O)C21 (centres undefined)
- Potency [2]: 282 µM (active)

SMILES: CN(C)c1cc(NC(=O)CNC(C)(C)C)c(O)c2c1C[C@H]1C[C@H]3[C@H](N(C)C)C(=O)C(C(N)=O)=C(O)[C@]3(O)C(=O)C1=C2O
- Potency [1]: inactive
- Potency [3]: inactive

SMILES: COc1cc(C(=O)O)ccc1NC(=O)[C@@H]1N[C@@H](CC(C)(C)C)[C@](C#N)(c2ccc(Cl)cc2F)[C@H]1c1cccc(Cl)c1F
- Potency [2]: 31.6 µM (active)
- Potency [4]: inactive
- activity [5]: -3.62%
- Potency [6]: 34.1 µM (active)
- activity [7]: -47.6%
- activity [8]: -14.4%

SMILES: CC(C)=CCc1c2c(c3occ(-c4ccc(O)c(O)c4)c(=O)c3c1O)C=CC(C)(C)O2
- Potency [9]: > 11.4 µM (inactive)
- activity change, negative = inhibition [10]: -0.16% (inactive)
- activity change, negative = inhibition [11]: -3% [at 2.29 µM] (inactive)
- activity, negative = inhibition [12]: -4.46% (inactive)
- Potency [13]: > 46 µM (inactive)
- outcome [14]: inactive
- Potency [2]: 7.08 µM (active)
- Potency [15]: 7.94 µM (active)
- outcome [16]: inactive
- outcome [17]: inactive
- Potency [18]: inactive

SMILES: O=C(OC[C@H]1O[C@@H](OC(=O)c2cc(O)c(O)c(O)c2)[C@H](OC(=O)c2cc(O)c(O)c(O)c2)[C@@H](OC(=O)c2cc(O)c(O)c(O)c2)[C@@H]1OC(=O)c1cc(O)c(O)c(O)c1)c1cc(O)c(O)c(O)c1
- Potency [3]: inactive

SMILES: CC1COC2=C1C(=O)C(=O)c1c2ccc2c1CCCC2(C)C (centres undefined)
- outcome [14]: inactive

SMILES: C=C[C@@](C)(O)CC[C@@H]1[C@@]2(C)CCCC(C)(C)[C@@H]2CC[C@@]1(C)O
- Potency [19]: inactive
- outcome [20]: inactive

SMILES: O=C1CC(c2ccc(O)cc2)Oc2ccccc21 (centres undefined)
- Potency [19]: inactive
- outcome [14]: inactive

SMILES: O=C1CC(c2ccc(O)cc2)Oc2cc(O)cc(O)c21 (centres undefined)
- Potency [19]: inactive
- outcome [14]: inactive
- outcome [20]: inactive

SMILES: O=C(/C=C\n1cnc(-c2cc(C(F)(F)F)cc(C(F)(F)F)c2)n1)NNc1cnccn1
- Potency [3]: 25.8 µM (active)

SMILES: O=C(/C=C/C#Cc1cccc(NS(=O)(=O)c2ccccc2)c1)NO
- activity [5]: 41.7%
- activity change, negative = inhibition [6]: -11.3%
- activity [7]: -13.8%
- activity [8]: 1.13%

SMILES: O=C(/C=C/c1ccc(CN(CCO)CCc2c[nH]c3ccccc23)cc1)NO
- activity [5]: 18.9%
- Potency [6]: 34.3 µM (active)
- activity [7]: -12.8%
- activity [8]: -2.68%
